SW480 rerep – DNA re-replication induction in SW480 cells; AID 624297; 340,000 compounds, 1.8% hits; SW480 DNA re-replication, Hoechst DNA content imaging, 48 h; Potency, µM (top dose mostly 46.1 µM), for the others: at the top dose re-replication activation, most hits filed as activators; also: potency is read from the fitted curve at half-maximal effect; % of control where 0% means no effect; nearly all actives have a fitted effect of over 55% in size
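Image-based DNA-content assay: after two days of treatment, nuclei were labelled with the DNA dye Hoechst and imaged, and hits were compounds raising the count of nuclei showing high fluorescence intensity.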
DT40 TDP1 CPT – growth inhibition of DT40 Tdp1-/-;hTDP1 cells with camptothecin (screen for TDP1 inhibitors). chicken DT40 Tdp1-/-;hTDP1 cells + 20 nM CPT, ATP luminescence, 48 h. Potency, µM (top dose mostly 46.2 µM), inactives show at the top dose activity change, negative = growth inhibition, usual class: inhibitors. 420,000 compounds, 12% hits; also: potency is read from the fitted curve at half-maximal effect; % is scaled to controls: 0 for no effect and ±100 for the full control effect; nearly all actives have a fitted effect of over 55% in size
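Chicken DT40 Tdp1-/- cells complemented with human TDP1, 400 cells/well, exposed to compounds plus 20 nM camptothecin for at least 48 h at 37 C; viability read as ATP content by CellTiter-Glo luminescence.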
MCF10A rerep – inducers of DNA re-replication in MCF 10A breast cells | MCF 10A DNA re-replication, Hoechst nuclear intensity, 48 h | Potency, µM (titrated, usually from 46.1 µM), without a hit: at the highest dose activity, positive = re-replication, actives largely listed as activators | 350,000 compounds, 2.9% hits | AID 624296; also: potency is read from the fitted curve at half-maximal effect; % of control where 0% means no effect; nearly all actives have a fitted effect of over 50% in size
BCR signal inh – blocks chronic active B-cell receptor signaling | ABC-DLBCL IkBa-CBG/CBR reporter, luminescence ratio, 4 h | Potency, µM (titrated, usually from 46.1 µM), for the others: top-dose activity change, negative = inhibition, actives largely listed as inhibitors | 340,000 compounds, 0.05% hits; active = well fitted inhibition curve with a large enough effect in the signal ratio, with a control signal flat, not every such curve was filed as active; inconclusive = small, poorly fitted or top-dose-only effect, or effect the other way, or a change in a side signal; the % refers to the signal ratio;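 also: potency is read from the fitted curve at half-maximal effect; plate controls were basal doxycycline-induced cells for no effect and cells given 10 µM MG132 for full effect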
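Doxycycline induced both beetle luciferases in TMD8 lymphoma cells; IKK-driven degradation limits the IkappaBalpha-fused green signal, while red luminescence normalises for cell number and nonspecific effects. Compounds tested up to 46 uM, 4 hrs.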
IL-1B inflam inh – inflammasome signaling inhibition, IL-1 beta readout. activity change, % at 57.5 µM. 360,000 compounds, 4.7% hits. THP-1 LPS/ATP IL-1B secretion, AlphaLISA, 16 h; stronger effect = lower value; in the data active = activity change below about -50%; inconclusive = mostly about -30% to -49%; also: % is scaled to controls: 0 for no effect and ±100 for the full control effect
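THP-1 cells pretreated 1 hr with compounds (up to 57.5 uM final), then stimulated with LPS (250 ng/mL final) plus ATP (1.25 mM final); secreted IL-1B measured by AlphaLISA after 16 hr, decreased signal indicating inhibition.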
TDP1 cell noCPT – qHTS for Inhibitors of human tyrosyl-DNA phosphodiesterase 1 (TDP1): qHTS in cells in absence of CPT; DT40 Tdp1-/- hTDP1 cells, no CPT, ATP luminescence, 48 h; AID 686978, 2013; 420,000 compounds, 15% hits; Potency, µM (titrated, usually from 46.2 µM), without a hit: top-dose activity change, negative = growth inhibition, hits mostly inhibitors; also: potency is read from the fitted curve at half-maximal effect; % is scaled to controls: 0 for no effect and ±100 for the full control effect; nearly all actives have a fitted effect of over 55% in size
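A cellular qHTS used chicken DT40 cells lacking endogenous Tdp1 but carrying stably transfected human TDP1. Compounds were applied without camptothecin, and cell growth kinetics were judged by ATP-dependent luminescence after ≥48 hr.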
Starred values were filed as active, the others as inactive; ? = inconclusive; . = no result shown; ! = not confirmed by another sample; [ ] = another dose, or the depositor's remark. Most compounds without a hit are left out; they make up all but 19% or so of the library. Unless noted, calls follow the shape of the dose curve; as a rule, active = well fitted curve in the direction sought with a large enough effect; inconclusive = small, poorly fitted or top-dose-only effect, or another doubt; inactive = no such curve, though single readings can be large; an effect the other way counts as inactive or inconclusive.

SMILES	SW480 rerep	DT40 TDP1 CPT	MCF10A rerep	BCR signal inh	IL-1B inflam inh	TDP1 cell noCPT
CCOc1ccc(NC(=O)Cn2cc(C(=O)c3ccccc3)c3ccccc32)cc1	.	-29%	.	.	.	?
Nc1ccc(CC(N)c2csc(Nc3ncccn3)n2)cc1 (configuration not stated)	.	18µM*	.	.	-15	10µM*
CC(C)CCn1c(N)c(C(=O)NCc2cccs2)c2nc3ccccc3nc21	5.8µM*	?	1.5µM*	1%	?	?
CC(=O)OC(C)(C)/C=C/C(=O)[C@](C)(O)C1[C@H](O)C[C@@]2(C)C3CC=C4C(C[C@H](O)C(=O)C4(C)C)[C@]3(C)C(=O)C[C@]12C (some centres not stated)	?	0.0082µM*	?	?	-106*	0.021µM*
NC(N)=NC(=O)c1nc(Cl)c(N)nc1N	-4%	1.5µM*!	?	?	-7	0.58µM*!
O=C1CSC(c2ccccc2Cl)c2cc(Cl)ccc2N1 (configuration not stated)	.	?	.	.	.	39µM*
Cc1ccc(CNC(=O)CCCn2c(=O)c3sccc3n(CC(=O)Nc3c(C)cccc3C)c2=O)cc1	.	-2%	.	.	.	-16%
O=C(NCCN1CCC(n2c(=O)[nH]c3ccccc32)CC1)c1ccc2ccccc2c1	.	23µM*	.	.	.	?
CCN(CC)S(=O)(=O)N1CCC(C(=O)N2CCC3(CC2)OCCO3)CC1	-4%	-11%	2%	-3%	-10	-27%
CN1CCN(c2ccccc2N)CC1	-6%	-1%	?	.	0	10%
CCc1ccc(-c2nn(Cc3ccccc3)cc2C=O)cc1	4.6µM*	?	0%	-3%	-59*	?
Cc1ccc(CNC(=O)C(=O)NCC(c2cccnc2)N2CCN(c3ccc(F)cc3)CC2)cc1 (configuration not stated)	.	4.1µM*	.	.	.	3.3µM*
CS(=O)(=O)c1ccc(C2=C(CNC(=O)c3ccc([N+](=O)[O-])cc3)[C@H]3CC[C@@H](C2)N3Cc2ccccc2)cc1	.	-18%	.	.	-17	-26%
CC(=O)Oc1ccc(/C=C/c2cc(OC(C)=O)cc(OC(C)=O)c2)cc1	.	?	.	.	.	12µM*
COC(=O)C1=C(c2cc3ccccc3o2)C[C@@H]2CC[C@H]1N2C(=O)NC(C)C	10µM*	23µM*	15%	.	4	16µM*
COC(=O)C1=C(c2cccc(OC)c2OC)C[C@@H]2CC[C@H]1N2C(=O)NCc1cccc2ccccc12	1%	?	?	.	0	?
CNCC[C@H](Oc1cccc2ccccc12)c1cccs1	13µM*	16µM*	-37%	?	?	23µM*
c1ccc(CCN2CCCCC2)nc1	-9%	9%	-19%	.	23	-8%
O=C(Nc1ccc(Br)cc1C(=O)O)c1ccc2c(c1)C(=O)N(Cc1ccccc1)C2=O	0%	12%	?	-1%	5	7%
CSc1ccccc1NC(=O)CN(C)C(=O)Cn1c(=O)oc2ccccc21	?	6%	-9%	?	24	-25%
COc1ccc(CCNC(=O)COC(=O)Cc2ccccc2)cc1	-28%	-5%	2%	11%	0	?
Cn1cc[n+](C)c1P(=S)(c1ccccc1)c1ccccc1	2%	10µM*	-7%	6%	2	21µM*
C[C@@H]1CN([C@H](C)CO)C(=O)c2cc(NC(=O)Nc3ccc(C(F)(F)F)cc3)ccc2O[C@H]1CN(C)S(=O)(=O)c1cccs1	11%	?	-72%	6%	.	?
CCCCCn1c(=O)c(C(=O)NCc2ccco2)c(O)c2ccccc21	1%	?	12%	17%	89	16µM*
Cc1ccccc1N1CCN(C2CCCN(C(=O)COc3ccccc3)C2)CC1 (configuration not stated)	2%	26µM*	2%	0%	20	21µM*
SMILES	SW480 rerep	DT40 TDP1 CPT	MCF10A rerep	BCR signal inh	IL-1B inflam inh	TDP1 cell noCPT
O=C(CCCCCn1c(=S)[nH]c2ccccc2c1=O)N1CCC2(CC1)OCCO2	-15%	-28%	3%	?	22	-21%
N#Cc1c(Cl)cccc1Cl	.	-7%	.	.	.	-2%
CCOC(=O)N1CCN(c2ccc(Cl)c(Cl)c2)CC1	6%	?	-18%	2%	-11	13µM*
CCOC(=O)c1cnc2c(ccc3ccccc32)c1Nc1ccc(C(C)=O)cc1	.	?	.	.	.	23µM*
CC(C)CN(CC(C)C)c1ccc(C=C2C(=O)NC(=S)NC2=O)cc1[N+](=O)[O-]	8%	?	?	19%	-12	21µM*
Oc1ccccc1-[n+]1c(-c2ccccc2)cc(-c2ccccc2)cc1-c1ccccc1	-4%	1.3µM*	-7%	?	?	2.3µM*
CCN(CC)c1ccc(N=Cc2c(O)n(Cc3ccco3)c(=O)[nH]c2=O)cc1	70%	1%	26µM*	?	.	-12%
COC(=O)C1=C(c2ccccc2)C[C@@H]2CC[C@H]1N2C	-6%	6%	1%	?	-6	9%
Cc1cccc(C)c1-n1nnnc1C(C1CC1)N1CCC(n2c(=O)[nH]c3ccccc32)CC1 (configuration not stated)	.	?	.	.	-11	?
CC(C)(C)c1ccc(O)cc1	0%	4%	-2%	.	.	1%
CCc1nc2ccccc2c(=O)n1-c1ccccc1[N+](=O)[O-]	17%	-21%	?	?	-3	?
Cc1ccc(-n2c(/C=C/c3ccccc3)nc3ccccc3c2=O)cc1Cl	.	?	.	1%	.	23µM*
O/N=C/c1c[nH]c2ccccc12	3%	20%	0%	-2%	-1	-16%

Source: PubChem
